SARS PLpro yeast: qHTS of Yeast-based Assay for SARS-CoV PLP. S. cerevisiae expressing SARS-CoV PLpro, growth rescue. Potency, µM (highest dose often 32.9 µM), inactives show top-dose activity, positive = growth rescue, actives largely listed as activators. 330,000 tested, 0.19% active. AID 485353, 2010; calls by dose curve; also: potency is read from the fitted curve at half-maximal effect; 0% is about no effect; nearly all actives have a fitted effect of over 55% in size
Pf growth 48h: Primary qHTS for delayed death inhibitors of the malarial parasite plastid, 48 hour incubation | P. falciparum luciferase growth in erythrocytes, 48 h | Potency, µM (series often up to 28.7 µM), without a hit: at the highest dose activity change, negative = inhibition, usual class: inhibitors | 310,000 tested, 5.9% active; also: potency is read from the fitted curve at half-maximal effect; % is scaled to controls: 0 for no effect and ±100 for the full control effect
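Parasite viability was followed by luminescence of a genomically integrated firefly luciferase. Cultures held 0.1% parasitemia at 2% hematocrit (final), incubated under 5% CO2 at 37 C.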
HCMV inh: qHTS Assay for inhibitors of the human cytomegalovirus (HCMV). HFF cells, HCMV-luciferase reporter, 72 h; active compounds read low. activity change, negative = inhibition, % at 57.5 µM. 410,000 tested, 4.5% active; in the data active = activity change below about -60%; inconclusive = no clear call, values can overlap the other calls; inactive = above about -39%; also: % is scaled to controls: 0 for no effect and ±100 for the full control effect
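Steps: HFFs plated, 16 h 37C; compounds added; HCMV-luciferase added to MOI 1 PFU/cell; 72 h 37C; OneGlo reagent, 5 min room temperature; luminescence read, normalized to controls.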
Sm TGR inh: qHTS Assay for the Inhibitors of Schistosoma Mansoni Peroxiredoxins; Schistosoma mansoni thioredoxin glutathione reductase (TGR), Q962Y6; purified TGR, DTNB reduction, TNB absorbance 405 nm; Potency, µM (top dose mostly 114 µM), for inactives: top-dose activity change, negative = inhibition, actives largely listed as inhibitors; 360,000 tested, 3% active; AID 485364, 2010; also: potency is read from the fitted curve at half-maximal effect; % is scaled to controls: 0 for no effect and ±100 for the full control effect; nearly all actives have a fitted effect of over 60% in size
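TGR 20 nM + NADPH 100 uM (dispensed conc.), cpd preinc 15 min RT; start with NADPH (500 uM addition) then DTNB (15 mM addition). Kinetic TNB absorbance, 405 nm filter. Four-parameter Hill fit across titration.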
Pf growth 96h: Primary qHTS for delayed death inhibitors of the malarial parasite plastid, 96 hour incubation; P. falciparum luciferase reporter growth, 96 h; Potency, µM (series often up to 28.7 µM), for the others: at the highest dose activity change, negative = inhibition, usual class: inhibitors; 320,000 tested, 6.9% active; AID 504834, 2011; also: potency is read from the fitted curve at half-maximal effect; % is scaled to controls: 0 for no effect and ±100 for the full control effect
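Plates of compound plus infected erythrocytes (2% hematocrit, 0.05% parasitemia final) incubate 96 hours, 37 C, 5% CO2. Detection reagent added; reduced luminescence from the parasites' luciferase reporter flags inhibition.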
HCV inh: qHTS Assay for Inhibitors of Hepatitis C Virus (HCV) | 340,000 tested, 3.4% active | Potency, µM (titrated, usually from 41.8 µM), inactives show at the highest dose activity change, negative = inhibition, usual class: inhibitors | Huh7.5.1 HCVcc-Cre infection, luciferase reporter, 44 h; also: potency is read from the fitted curve at half-maximal effect; % is scaled to controls: 0 for no effect and ±100 for the full control effect
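Infectious HCVcc-Cre (~0.5 moi) was added to cells just after compound, with cells seeded 4 h earlier at 1,000 per well. Luciferase activity after 44 h culture reported infection; substrate was incubated 15 min at room temperature before reading.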
* = called active by the depositor; i = inactive; u = inconclusive; x = no result shown; [ ] = another dose, or the depositor's remark. Shown are actives, neighbours in structure and some others; about 15% of the full set was active somewhere. Unless noted, calls follow the shape of the dose curve; as a rule, active = well fitted curve in the direction sought with a large enough effect; inconclusive = small, poorly fitted or top-dose-only effect, or another doubt; inactive = no such curve, though single readings can be large; an effect the other way counts as inactive or inconclusive.

SMILES	SARS PLpro yeast	Pf growth 48h	HCMV inh	Sm TGR inh	Pf growth 96h	HCV inh
Cc1nnc(N/N=C/c2ccc(Br)cc2)n1N	-16%	81%	71	-27%	15µM*	-15%
Cc1[nH]nc2c1C(Cc1ccccc1)C(C#N)=C(N)O2 (stereo not given)	-3%	-2%	24	20µM*	-6%	9%
O=C(CCOc1ccccc1)N(Cc1cccnc1)c1nc2c(F)cc(F)cc2s1	x	x	34	5.6µM*	x	x
CCCc1cc(=O)[nH]c(SCC(=O)Nc2cc(S(=O)(=O)N(CC)c3ccccc3)ccc2Cl)n1	1%	x	-20	x	x	-7%
COc1cccc(-c2noc(C3CCCN(C(=O)CC(C)(C)C)C3)n2)c1 (stereo not given)	-1%	-17%	56	-33%	i	10µM*
Cc1csc(NC(=O)/C=C/c2ccc(C)o2)n1	-4%	209%	37	20µM*	142%	11%
COc1ccccc1-c1cc(C(F)(F)F)nc(S(=O)(=O)CCCC(=O)Nc2cc(Br)ccc2O)n1	x	x	55	-15%	x	x
O=C(/C=C\c1ccccc1)Oc1cccc2cccnc12	-2%	u	-38	2%	5.9µM*	u
Cc1ccc(S(=O)(=O)NCc2cccc([N+](=O)[O-])c2)cc1	x	x	-25	x	x	x
O=C1C=C(Nc2ccc(Cl)cc2)CC(c2ccc(Cl)cc2)C1 (stereo not given)	-6%	9.3µM*	u	-4%	u	-30%
COc1ccc(-c2cnc(OC(C)(C)C)nc2OC(C)(C)C)cc1OC	-1%	10µM*	-5	6%	x	u
Cc1ccc(S(=O)(=O)N2CCC(C(=O)NC3CCCCCC3)CC2)cc1	-4%	-18%	6	-8%	-38%	-7%
CC(=O)Nc1c(C(=O)O)[nH]c2ccccc12	-5%	6%	57	-22%	10µM*	16%
O=C(Nc1cc(C(F)(F)F)ccc1Cl)C(NCc1ccccc1)c1ccccc1 (stereo not given)	-39%	10µM*	-16	9%	9.3µM*	8%
CN(C)S(=O)(=O)c1ccc2c(c1)N(CC(=O)N1CCN(c3ccc(F)cc3)CC1)CCS2	x	x	13	0%	x	x
Cc1[nH]c2ccccc2c1CN1CCC(Cc2ccccc2)CC1	-2%	u	u	-19%	-182%	u
Cc1ccc2nc3c(cc2c1)CN(Cc1ccco1)C(=NCC1CCCO1)S3 (stereo not given)	0%	u	-70*	u	u	-11%
Cc1cc(/C=N/n2cnnc2)c(C)n1-c1ccc(OCc2ccc(Cl)cc2Cl)cc1	-36%	x	x	-6%	u	5.6µM*
COC(C(=O)N1CCC(CCC(=O)Nc2ccccc2)CC1)c1ccccc1 (stereo not given)	6%	-14%	38	4%	-4%	-21%
CSc1nc(C2CC2)cc(-c2cccs2)c1C#N	-5%	9%	-102*	0%	u	11µM*
COc1ccc([N+](=O)[O-])cc1NC(=O)Nc1ccc(OC)c(OC)c1	0%	u	-72*	-1%	19%[5.75 µM]	2.8µM*
C[N+](C)(C)CCN1C(=O)c2ccccc2C1=O	x	x	-9	x	x	x
O=C(CCS(=O)(=O)c1nc(-c2cccs2)cc(C(F)(F)F)n1)Nc1ccc(F)c(Cl)c1	x	x	-99*	-28%	x	x
